Compounds with a hit are over-represented: about 21% of the library has one in this group of screens.
Pf growth 96h: Primary qHTS for delayed death inhibitors of the malarial parasite plastid, 96 hour incubation | P. falciparum luciferase reporter growth, 96 h | AID 504834, 2011 | Potency, µM (titrated, usually from 28.7 µM), most hits filed as inhibitors | 320,000 tested, 6.9% active
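Infected RBCs, 2% Hct / 0.05% parasitemia final; luciferase-reporter P. falciparum; cpd 96 h, 37 C, 5% CO2; luciferase detection reagent; luminescence.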
HCV inh: qHTS Assay for Inhibitors of Hepatitis C Virus (HCV) | Huh7.5.1 HCVcc-Cre infection, luciferase reporter, 44 h | Potency, µM (series often up to 41.8 µM), usual class: inhibitors | 340,000 tested, 3.4% active
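Infectious HCVcc-Cre (~0.5 moi) was added to cells just after compound, with cells seeded 4 h earlier at 1,000 per well. Luciferase activity after 44 h culture reported infection; substrate was incubated 15 min at room temperature before reading.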
CHX counter: Cycloheximide Counterscreen for Small Molecule Inhibitors of Shiga Toxin; max response, %; 300,000 tested, 12% active; AID 2314, 2010; cell reporter, cycloheximide protein synthesis inhibition counterscreen; in the data active = max response mostly above about 13%, no sharp cut-off; inactive = mostly below about 14%; also: read at 38.3 µM for the half of the compounds with a filed dose
Shiga toxin inh: A qHTS for Small Molecule Inhibitors of Shiga Toxin; Vero cells, Shiga toxin protein synthesis inhibition reporter; inhibition, % at 38.7 µM; 290,000 tested, 9.2% active; in the data active = inhibition mostly above about 28%, no sharp cut-off; inactive = mostly below about 43%
Pf growth 48h: Primary qHTS for delayed death inhibitors of the malarial parasite plastid, 48 hour incubation; P. falciparum luciferase growth in erythrocytes, 48 h; Potency, µM (titrated, usually from 28.7 µM), hits mostly inhibitors; 310,000 tested, 5.9% active; AID 504832, 2011
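Erythrocytes infected with P. falciparum carrying an integrated firefly luciferase reporter (2% hematocrit, 0.1% parasitemia final) were exposed to compounds in RPMI 1640 with 0.5% Albumax at 37 C, 5% CO2. Growth inhibition was scored as reduced luminescence.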
HCMV antiviral: qHTS Assay for inhibitors of the human cytomegalovirus (HCMV); HFF cells, HCMV-luciferase reporter, 72 h; hits give low values; activity change, negative = inhibition, % at 57.5 µM; 410,000 tested, 4.5% active; AID 1259415, 2018; in the data active = activity change below about -60%; inconclusive = no clear call, values can overlap the other calls; inactive = above about -39%
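Inhibition of viral replication was scored as loss of reporter luminescence in HFFs infected with HCMV-luciferase (MOI 1 PFU/cell) for 72 h; compounds tested at 2 doses, normalized to buffer and Salinomycin controls.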
Hits are given with their value; . = inactive; ? = inconclusive; / = no result shown; + = active, no number; ! = not active in a repeat; [ ] = remark or other dose. Unless noted, calls follow the shape of the dose curve; as a rule, active = well fitted inhibition curve with a large enough effect; inconclusive = small, poorly fitted or top-dose-only effect, or another doubt; inactive = no such curve, though single readings can be large or run the other way.

SMILES | Pf growth 96h | HCV inh | CHX counter | Shiga toxin inh | Pf growth 48h | HCMV antiviral
O=C(Nc1cccc(C(=O)O)c1)Nc1ccccc1Cl | . | . | 31 | 98 | . | .
COc1ccccc1CN1CC(C(=O)NCCc2ncccc2C)CCC1=O (stereo unspecified) | ? | . | . | . | . | .
O=S(=O)(CS(=O)(=O)c1ccc(Br)cc1)c1ccc(Br)cc1 | / | / | / | / | / | .
CC1CCCC(NC(=O)CCN2C(=O)COc3ccccc32)C1C (stereo unspecified) | / | / | / | / | / | .
Cc1ccc2c(=O)c3ccccc3n(CCCN)c2c1C | / | / | . | . | / | /
COc1cc(OC)c(/C=N/NC(=O)c2ccc(NC(C)=O)cc2)cc1Br | ? | . | . | . | . | .
CCCCn1cnc2c([nH]c3ccccc32)c1=O | . | . | . | . | . | .
Cc1ccc(Cn2cc(CN3CC(N4CCSCC4)CS3(=O)=O)nn2)cc1 (stereo unspecified) | / | / | / | / | / | .
O=C(CCc1ccccc1)NCCSCc1c(F)cccc1Cl | ? | . | 23 | . | . | .
CCOC(=O)C(NC(=O)NCc1ccc(OC)cc1)(OCC)C(F)(F)F (stereo unspecified) | 9.28µM | . | . | . | . | .
Cc1cc2c(=O)c(C(=O)c3ccncc3)cn(CC(=O)Nc3cccc(C)c3C)c2cc1C | / | / | / | / | / | .
Cc1cc(C(=O)Nc2cccc3ccccc23)n(-c2ccccc2)n1 | 3.3µM | . | . | . | . | .
Cc1c(C(=O)c2cccc3ccccc23)c2cccc3c2n1[C@H](CN1CCOCC1)CO3 | / | ? | / | / | / | -98
Cc1ccc(SCCNC(=O)CN(c2cccc(C)c2C)S(C)(=O)=O)cc1 | / | / | / | / | / | .
O=C(CCSc1nc(-c2ccco2)cc(C(F)(F)F)n1)NCc1ccccn1 | ? | 11.2µM | . | . | ? | .
O=C(Nc1ccc([N+](=O)[O-])cn1)c1ccc(Br)o1 | . | . | 18.0 | . | . | .
Cc1ccc2cc(CN(C(=O)c3ccco3)c3ccccc3)c(=O)[nH]c2c1 | ? | ? | 23 | . | . | .
Cn1nc(C(C)(C)C)cc1C(=O)N1CCCCC1c1cc(C(=O)NCc2ccccc2)no1 (stereo unspecified) | / | / | / | / | / | .
CN(CC(=O)Nc1ccc(Cl)cc1F)S(=O)(=O)c1ccc2c(c1)n(C)c(=O)c(=O)n2C | / | / | / | / | / | .
Cn1c(CO)cnc1S(=O)(=O)Cc1ccc(Cl)cc1 | . | . | . | . | . | .
CCCCn1c(=NC(=O)c2cccnc2)c(C#N)cc2c(=O)n3cccc(C)c3nc21 | ? | ? | . | . | / | .
CC(C)(C)N(Cc1ccccc1)C(=O)COC(=O)C1CCN(c2ccc(C(F)(F)F)cn2)CC1 | ? | . | / | / | 10.4µM | .
CC(NC(=O)c1ccccc1Cl)C1COc2ccccc2O1 (stereo unspecified) | . | . | 31 | 51 | . | .
CCCCNc1c(-c2ccc(SC(C)CC)c(OC)c2)nc2ccc(C)cn12 (stereo unspecified) | ? | 10µM | / | / | 3.29µM | -94.3
O=C(Cn1cnc2ccccc2c1=O)NNC(=O)c1ccccc1 | . | . | . | . | . | .
SMILES | Pf growth 96h | HCV inh | CHX counter | Shiga toxin inh | Pf growth 48h | HCMV antiviral
CC(CN)(NS(=O)(=O)c1ccccc1)c1ccccc1 (stereo unspecified) | ? | . | . | . | . | .
COc1cc(/C=C(\C#N)C(=O)c2c[nH]c3ccccc23)cc(OC)c1O | . | . | . | . | . | .
COC(=O)CCCCCc1ccc(C(C)=O)s1 | . | . | 11.8 | . | . | .
CCN(CC)C(=O)[C@H]1C[C@H](CC(=O)NCc2ccc(OC)c(OC)c2)C(=O)N2CCc3c([nH]c4cc(-c5ccco5)ccc34)[C@]12C | / | ? | / | / | / | .
Cc1ccc(NC(=O)c2ccccc2OCC(=O)c2ccccc2)cc1 | / | ? | . | . | ? | .
CCCCN(CCCC)C1=C(C(=O)c2ccccc2)N(CC)S(=O)(=O)c2ccccc21 | / | / | / | / | / | .
COc1ccc(C2=NN(C(=O)COC(=O)c3ccc(NC(=O)CC#N)cc3)C(c3ccco3)C2)cc1 (stereo unspecified) | ? | . | / | / | 12µM | .
CCn1c(/N=C/c2c[nH]c3ccccc23)nc2ccccc21 | 1.85µM | . | . | . | . | .
COc1cccc(-n2cnc3sc(C)c(C)c3c2=O)c1 | . | . | 29 | + | . | .
COC(=O)c1c(-c2cccc(C)c2)csc1NC(=O)C1CCCO1 (stereo unspecified) | . | . | 27.3 | . | 13.1µM | ?
CCN(C(=O)COC(=O)CCOc1cc(C)ccc1C)c1c(N)n(Cc2ccccc2)c(=O)[nH]c1=O | / | . | / | / | / | .
CC(C)c1ccccc1OCC(=O)Nc1ccc2[nH]ncc2c1 | ? | 22µM | . | . | ? | ?
CCOc1ccc(CCNC(=O)CN2C(=O)c3cccnc3Oc3ccc(C)cc32)cc1OCC | . | . | . | . | ? | .
CC(C)(C)OC(=O)N1CCNc2ccccc2C1 | ? | . | 12 | + | . | .
Cc1c(C(=O)N(C)C)sc2c1c(=O)n(-c1ccc(F)cc1)c(=O)n2Cc1ccccc1C#N | / | / | / | / | / | .
CCc1nonc1NC(=O)COc1ccc(Cl)c(C)c1 | 4.15µM | . | . | . | ? | .
Cc1cc(N/N=C/c2cccc([N+](=O)[O-])c2)nc(-n2nc(C)cc2C)n1 | 1µM | ? | . | . | ? | ?
O=C(O)c1cccc(N2C(=O)C3CC=CCC3C2=O)c1 (stereo unspecified) | . | . | . | . | . | .
COc1cccc(C(=O)N2CCC2(C)C(=O)NC(C)C)c1 (stereo unspecified) | / | / | / | / | / | .
CN(CCC1CCOCC1)C(=O)C1CCC(=O)N(CCc2ccc(Cl)cc2)C1 (stereo unspecified) | . | . | . | . | . | .
Cc1c(/C(O)=C2\C(=O)C(=O)N(CCCN(C)C)C2c2ccco2)cnn1-c1ccccc1 (stereo unspecified) | / | . | / | / | / | .
CC(=O)c1cc(-c2ccccc2)n(CCC(=O)NC2CCCCC2)c1C | 10µM | . | . | . | . | ?
CC[C@@]1(C(=O)OC)N[C@H](CN(C)C(=O)COc2ccccc2)[C@@H]2C(=O)N(C)C(=O)[C@@H]21 | / | . | / | / | / | .
C[C@@H]1CCCCO[C@@H](CN(C)C(=O)C2CCCCC2)[C@@H](C)CN([C@H](C)CO)C(=O)c2cc(NC(=O)NC3CCCCC3)ccc2O1 | / | / | / | / | / | .
CCOC(=O)/C(C#N)=C\N(C)C | . | . | . | . | . | .
SMILES | Pf growth 96h | HCV inh | CHX counter | Shiga toxin inh | Pf growth 48h | HCMV antiviral
COc1cc(CNC(C)(C)CO)cc(Br)c1OCc1ccc(Cl)cc1Cl | 13µM | 10µM | . | . | 12µM | -99
CC(C(=O)O)c1ccc2c(c1)Cc1cccnc1O2 (stereo unspecified) | 1.51µM | / | / | / | . | /
O=C(COC(=O)c1cccc(N2C(=O)C3CC=CCC3C2=O)c1)c1ccccc1 (stereo unspecified) | . | . | 27 | 55 | . | .
CCN(CC)C(=S)SCC(=O)c1c(C)[nH]c2ccccc12 | ? | ? | 15 | . | . | .
COc1ccc(-c2ccc(OC)cc2)cc1 | . | . | 34 | . | ? | .
COC(=O)c1ccc(-n2c(C)cc(C(=O)CCl)c2C)cc1 | . | 6.3µM | . | . | ? | -84
CC1=C/C(=N\NC(=O)c2ccccc2)CC1 | . | . | 43.0 | + | . | .
COc1cccc(NC(=O)c2ccc(NCCCN3CCC(C)CC3)c([N+](=O)[O-])c2)c1 | ? | ? | . | . | 2.1µM | .
